In PubChem BioAssay (NCI):
The panel holds about 79,000 compounds, 15% with a hit somewhere; the sample as a whole holds those more often. No stated cut-off is given here; in the data, active means growth inhibition above about 70%; inactive means the rest.

Key:
[1] = NCI Yeast Anticancer Drug Screen. Data for the rad50 strain (AID 155);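 further: 0% = growth of vehicle-only cultures of the same strain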; details: S. cerevisiae rad50 strain growth inhibition; at 50.0 µM; active compounds read high
Method in brief: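 Compounds were tested on a yeast strain with an engineered DNA damage repair alteration; the reported value is growth inhibition normalised to vehicle treatment.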

[2] = NCI Yeast Anticancer Drug Screen. Data for the mec2-1 strain (AID 157); details: S. cerevisiae mec2-1 strain, at 50.0 µM, active compounds read high
Method in brief: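 Mutant yeast (mec2-1) grown with compound; growth inhibition relative to vehicle control reported.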

[3] = NCI Yeast Anticancer Drug Screen. Data for the sgs1 mgt1 strain (AID 161);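 further: 0% = growth of cultures given vehicle only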; details: S. cerevisiae sgs1 mgt1 strain, at 50.0 µM, active compounds read high
Method in brief: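 Growth of a repair-deficient yeast mutant was monitored after compound treatment and expressed as inhibition relative to vehicle-treated cultures.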

[4] = NCI Yeast Anticancer Drug Screen. Data for the cln2 rad14 strain (AID 165);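 further: 0% = growth equal to vehicle treated cultures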; details: S. cerevisiae cln2 rad14 strain, at 50.0 µM, active compounds read high
Method in brief: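 Readout is yeast growth inhibition versus vehicle-treated controls, using a strain with cln2 and rad14 alterations exposed to compound.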

[5] = NCI Yeast Anticancer Drug Screen. Data for the bub3 strain (AID 167); details: S. cerevisiae bub3 mutant strain, at 50.0 µM, active compounds read high
Method in brief: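 Growth of a checkpoint-deficient yeast mutant is measured after compound exposure. Values represent inhibition relative to vehicle.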

[6] = NCI Yeast Anticancer Drug Screen. Data for the mlh1 rad18 strain (AID 175); details: S. cerevisiae mlh1 rad18 strain growth inhibition; at 50.0 µM; active compounds read high
Method in brief: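 Genetically defined yeast (DNA repair-deficient) exposed to compounds; growth inhibition determined relative to vehicle.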

Measured: growth inhibition

CC[n+]1nc2ccccc2c(=Nc2ccccc2[N+](=O)[O-])[n-]1
inactive: [1] 11.8% | [2] 13.1% | [3] 12.3% | [4] 29.4% | [5] 25.2% | [6] 7.15%

CCOC(=O)c1c(/N=C/c2ccc3c(c2)OCO3)sc2c1CCCC2
inactive: [1] 7.7% | [2] -23.3% | [3] 17.8% | [4] 11.8% | [5] 11.3% | [6] 3.2%

CC(=O)c1ccc(N=C2c3ccccc3CN2c2ccc(C(C)=O)cc2)cc1
inactive: [1] 11.8% | [2] -13.6% | [3] -6.75% | [4] -10.6% | [5] -5.25% | [6] 4.5%

CCCCOC(OCCCC)C(OCCCC)OCCCC
inactive: [1] 18.9% | [2] 8.2% | [3] 19.8% | [4] -0.4% | [5] 16.4% | [6] 38%

NC(Cc1ccccc1)C(=O)NCC(=O)Oc1ccc([N+](=O)[O-])cc1 (stereo not given)
inactive: [1] 36.5% | [2] 20.4% | [3] 20.1% | [4] 18.1% | [5] 2.35% | [6] 23.1%

Cc1cccc(C(C)(C)C)c1NC(=O)/C(Cc1nc2ccc([N+](=O)[O-])cc2[nH]c1=O)=N/NC(=O)C[N+](C)(C)C
inactive: [1] 6.4% | [2] -10.4% | [3] -9.1% | [4] -17.4% | [5] -18.9% | [6] -22.6%

CCOC(=O)COc1cc2c(cc1C(CC)c1ccccc1)OCO2 (stereo not given)
inactive: [1] -7.85% | [2] -1.45% | [3] -3.25% | [4] 5.95% | [5] 9.45% | [6] 2.9%

COC(=O)C12C=CC(C1)n1c(=O)n(-c3ccccc3)c(=O)n12 (stereo not given)
inactive: [1] -8.55% | [2] 7.25% | [3] 0.5% | [4] -0.2% | [5] 4.4% | [6] -2.9%

O=CCC1CCCCC1
inactive: [1] -4.8% | [2] -2.2% | [3] -13.1% | [4] 16.9% | [5] 22.1% | [6] 6.25%

O=C1OCc2cccc3c2-c2c1cccc2C(=O)OC3
inactive: [1] -3% | [2] -5.7% | [3] -4.8% | [4] 16.2% | [5] -12.5% | [6] 6.7%

CCSc1[nH]c2nc[nH]c(=O)c2c1C#N
inactive: [1] -8.1% | [2] 21.2% | [3] -32.5% | [4] -17.8% | [5] 0.45% | [6] -8.4%

CCSC(SCC)C(Nc1ccc([N+](=O)[O-])cc1[N+](=O)[O-])C(OC(C)=O)C(OC(C)=O)C(COC(C)=O)OC(C)=O (stereo not given)
inactive: [1] 30.9% | [2] 9.65% | [3] 10.2% | [4] 14.8% | [5] -2.9% | [6] 12.8%

CNC(=O)N(CC1CCCCC1)c1nc2c(=O)n(C)c(=O)[nH]c2s1
inactive: [1] -4.75% | [2] -5.9% | [3] -1% | [4] -22.7% | [5] -4.25% | [6] -3.6%

CN(C)/C(=N/C(=O)Nc1ccccc1)SCc1ccccc1
inactive: [1] -10.5% | [2] -3.9% | [3] 0.45% | [4] -32% | [5] -9.1% | [6] -1.2%

CN(C)CCOC(=O)C(O)C1CCCCC1 (stereo not given)
inactive: [1] -14.3% | [2] 12.8% | [3] 5.5% | [4] 18.4% | [5] 15.2% | [6] -19.9%

O=C1CSCCO1
inactive: [1] -7.3% | [2] -27.4% | [3] -3.6% | [4] -37% | [5] 1.05% | [6] -7%

CC(=O)OC(C)(C)[C@@H]1CC[C@H](C)C2=C(C1)[C@@H](C)CC2
inactive: [1] -13.8% | [2] -30.9% | [3] -23.9% | [4] 2.05% | [5] -16.1% | [6] -16.1%

CCOP(=O)(O)C1CC2C3CC=C4CC(O)CCC4(C)C3CCC2(C)C1C(C)=O (stereo not given)
inactive: [1] 15.9% | [2] -3.25% | [3] -0.55% | [4] -14.4% | [5] -2% | [6] 3.5%

CN(N=O)C(=O)NCCc1ccccc1
inactive: [1] 13.6% | [2] -11.9% | [3] 11.6% | [4] -36.6% | [5] -5.2% | [6] 16.2%

CC(=O)[C@H]1CC[C@H]2[C@@H]3CC=C4N(CCO)C(=O)CC[C@]4(C)[C@H]3CC[C@]12C
inactive: [1] -18.9% | [2] -1.4% | [3] 14.8% | [4] -28.1% | [5] 25.9% | [6] 13.3%

C=C(Br)CNC(=O)Nc1ccc(Cl)c(Cl)c1
inactive: [1] -0.3% | [2] 16.1% | [3] 21.4% | [4] 5.7% | [5] 22.6% | [6] -86.2%

Nc1nc(Cl)c(Cl)nc1C(=O)O
inactive: [1] -4.65% | [2] 10.4% | [3] 2.3% | [4] -32.6% | [5] -4.25% | [6] -1.15%

COc1ccc(/C=N/NC(=O)C(=O)Nc2ccc(Cl)c([N+](=O)[O-])c2)cc1OC
inactive: [1] 2.15% | [2] -20.9% | [3] -0.65% | [4] 2.85% | [5] -4.1% | [6] -6.4%

COc1cccc2c(=O)oc(-c3ccc(C(C)(C)C)cc3)nc12
inactive: [1] 16.4% | [2] 8.8% | [3] 18.4% | [4] 1.3% | [5] 13.4% | [6] 30.9%

CCOC(=O)C1=C(O)c2ccccc2S(=O)(=O)N1C (tested in a mixture with another compound)
inactive: [1] 4.05% | [2] 20.3% | [3] 14% | [4] -18.9% | [5] -25.6% | [6] 0%

C[n+]1ccc(/C=C/c2c[nH]c3ccccc23)cc1
inactive: [1] 6.25% | [2] 10.8% | [3] 3.6% | [4] -1.75% | [5] 5.1% | [6] -8.3%

C[Si](C)(C)OC=C1CCCCC1
inactive: [1] 12.1% | [2] -3.95% | [3] -3.55% | [4] -29.2% | [5] -21.4% | [6] 9.7%

Cc1ccc(/C([O-])=C(/C(=S)Nc2ccccc2)[n+]2ccccc2)cc1
inactive: [1] -5.3% | [2] 22% | [3] 7.55% | [4] -22.1% | [5] 18.1% | [6] 13.1%

FC(F)(F)c1cccc(C2SCc3nc4ccccc4n32)c1 (stereo not given)
inactive: [1] -16.4% | [2] 6.6% | [3] 7.1% | [4] 0.45% | [5] 23.9% | [6] 21.7%

O=C1c2ccccc2C(=O)c2c(Nc3ccc4c5c(cccc35)C(=O)c3ccccc3-4)cccc21
inactive: [1] 23.1% | [2] 6.25% | [3] -14.2% | [4] -31.7% | [5] -8.4% | [6] 13.2%

C[n+]1c(/C=C/C=C/c2ccccc2)oc2ccccc21
inactive: [1] -38.3% | [2] -2.25% | [3] -22.6% | [4] -11.2% | [5] 5.8% | [6] 9.7%

N#Cc1c[nH]c2cccc([N+](=O)[O-])c12 (tested in a mixture with another compound)
inactive: [1] 7.95% | [2] -10.9% | [3] 7.8% | [4] 17.9% | [5] 13.4% | [6] -2.8%

CC(C(=O)n1c2ccccc2c2ccccc21)N(c1ccccc1)c1ccccc1 (stereo not given)
inactive: [1] -16.8% | [2] -15.1% | [3] -30.2% | [4] 9.15% | [5] -29.4% | [6] -19.6%

C/C(=N\NS(=O)(=O)c1ccc(C)cc1)P(=O)(O)O
inactive: [1] -6.85% | [2] -13.4% | [3] -24.7% | [4] 8.1% | [5] -16.1% | [6] 22.6%

OC(Cc1ccccc1)c1ccccc1 (stereo not given)
inactive: [1] -21.9% | [2] -19.8% | [3] -24.8% | [4] 16.2% | [5] -5.15% | [6] 1.5%

NC(=S)N/N=C/c1cc(=O)c2cc(Cl)ccc2o1
inactive: [1] -0.05% | [2] 11.8% | [3] 42.3% | [4] 45.8% | [5] 7.95% | [6] 55%

C[N+](C)(C)CCOC(=O)/C=C/c1cnc[nH]1
inactive: [1] 9.7% | [2] 10.9% | [3] 37.7% | [4] 23.6% | [5] 6.4% | [6] 16.1%

CCOC1=C2C(C)(CCC3[C@@]4(C)C=CC(=O)C(C)(C)C4CC(O)[C@@]23C)C(c2ccoc2)C1=O (stereo not given in full)
inactive: [1] 54% | [2] 31% | [3] 45.5% | [4] 45.3% | [5] 20.1% | [6] 30.8%

COc1ccc(C2(C)OCCCC2([NH-])C[NH-])cc1.[Cl][Pt+2][Cl] (stereo not given)
inactive: [1] 10.9% | [2] -3.15% | [3] -2.95% | [4] 21.6% | [5] -0.4% | [6] 9.45%

O=Nc1ccc(Cl)cc1
inactive: [1] -7.1% | [2] 28.9% | [3] -10.3% | [4] 7.15% | [5] 14.9% | [6] 8.45%
